Screen size: about 52,000 compounds; about 4,300 (8.3%) were called active. The sample holds actives, similar compounds and a random draw of the others, so the mix is not that of the screen. No stated cut-off is given here; in the data, active means survival mostly below about 52% (no sharp cut-off); inactive means mostly above about 56%.

This experiment deals with DeltatarO mutant. The experiment is described as follows: S. aureus survival, RN4220 and DeltatarO strains – OD600, teichoic acid synthesis inhibitors, primary screen (AID 463173). As to conditions: S. aureus RN4220 wild type/DeltatarO growth, OD600, 18 h, stronger effect = lower value, screened at 18.75 µg/mL (by protocol).
Take `Cn1cnc(S(=O)(=O)N2CCC(C(=O)Nc3ccc(F)cc3F)CC2)c1`: the survival was 91% (inactive). Regarding `COc1ccc(CNC(=O)Cn2ncc3c([nH]c4ccccc43)c2=O)cc1`, the survival is 91% (inactive). The same measure for `Cc1cc(NC(=O)CCc2nc3cccnc3n2-c2ccccc2)ccc1Br`: 31% (active). Consider `O=C(NCc1ccccc1)c1ccc2oc(=O)n(Cc3ccccc3)c2c1`, for which the survival is 72% (inactive). The same measure for `COc1ccc(-c2nn(-c3ccc(C)c(Cl)c3)c3c2cnc2cc(OC)c(OC)cc23)cc1`: 94% (inactive); for `O=S(=O)(NCC(c1ccco1)S(=O)(=O)c1cccs1)c1ccc(Cl)cc1` (stereo not drawn): 92% (inactive); for `COc1ccccc1N1CCN(C(=O)c2cc3c(=O)n(Cc4ccco4)ccc3nc2C)CC1`: 80% (inactive). Take `O=C(Cn1ncc2c([nH]c3ccccc32)c1=O)NCc1cccc(Cl)c1`: the survival is 20% (active). The same measure for `O=C(NCCc1ccc(Cl)cc1)c1ccc(CS(=O)(=O)Cc2ccc(F)cc2)o1`: 92% (inactive); for `CCc1cccc(NC(=O)c2ccc(CN3C(=O)C(C)=C(c4ccc(OC)cc4)S3(=O)=O)cc2)c1`: 71% (inactive). In the case of `CC(=O)O/N=C1/CC(C)(C)Cc2onc(C)c21` it was 76% (inactive); in that of `Cc1oc2c(cc(NS(=O)(=O)c3ccc(Cl)cc3)c3ccccc32)c1C(=O)OCc1ccccc1`, 52% (inactive); in that of `Cn1c(=O)n(C)c2cc(N3CCOCC3)c(NS(=O)(=O)c3ccc(F)cc3)cc21`, 126% (inactive).

As to `O=C(Nc1ccc2nc(SCC(=O)N3CCOCC3)sc2c1)c1cccc(Cl)c1`, the survival was 32% (active). The same measure for `CCCCN(c1ccccc1)c1ncnc2c1cnn2-c1ccc(Cl)cc1`: 87% (inactive); for `Cc1cc(C)cc(NC2=C(c3ccccc3)C(=O)c3ccccc32)c1`: 39% (active); for `COc1ccc(OC)c(S(=O)(=O)N2CCC(c3ccncc3)CC2)c1`: 122% (inactive). Consider `Cc1ccc(-c2nc3scc(CCNS(=O)(=O)c4ccc(Oc5ccccc5)cc4)n3n2)cc1`, for which the survival is 115% (inactive). The same measure for `CCC(=O)NCc1nc2ccccc2n1Cc1ccccc1`: 122% (inactive); for `CCc1cccc(NC(c2nnc(-c3ccccc3)o2)c2ccc(F)cc2Cl)c1` (stereo not drawn): 83% (inactive). The same measure for `Cc1ccccc1Cn1cnc2nc3c(cc2c1=O)CC(C)CC3` (stereo not drawn): 8% (active); for `COc1ccccc1OCCn1c(-c2ccc(Cl)cc2)nc2ccccc2c1=O`: 77% (inactive). The same measure for `O=C(CN1C(=O)COc2ccc(S(=O)(=O)N3CCOCC3)cc21)N1CCN(c2cccc(C(F)(F)F)c2)CC1`: 93% (inactive); for `Cc1ccc(NC(=O)CN2CCSc3ccc(S(=O)(=O)N4CCCC4)cc32)cc1`: 77% (inactive); for `CCOC(=O)c1c(NC(=O)c2ccc(OC)c(OC)c2)sc2c1CCCCC2`: 58% (inactive). Turning to `CCOc1ccc(CC(=O)NCCc2csc(-c3ccc(C(F)(F)F)cc3)n2)cc1`, the survival was 77% (inactive). The same measure for `CCOc1ccccc1N(C)C(=O)c1sc2nc3n(c(=O)c2c1C)CCCC3`: 64% (inactive); for `CCc1cc2c(cc3c(=O)n(CC(=O)NC4CCC(C)CC4)nc(CC)n32)s1` (stereo not drawn): 115% (inactive).

`CC(C)CNC(=O)Cc1ccccc1`: the survival is 65% (inactive). In the case of `COc1cccc(CNC(=O)Cn2c(=O)n3nc(-c4cccc(C)c4)nc3c3ccccc32)c1`, the survival is 93% (inactive). In the case of `Cc1ccc(NC(=O)c2c(C)oc3ncnc(N4CCCCC4)c23)c(C)c1` it was 108% (inactive). The same measure for `CCCCCc1nn2cc(-c3ccccc3)nc2s1`: 105% (inactive). In the case of `Cc1cc(C)nc(NC(N)=NC2CCCCC2)n1` it was 87% (inactive); in that of `O=C1c2ccccc2C(=O)N1c1ncn[nH]1`, 94% (inactive); in that of `CCOC(=O)c1ccc(CN(Cc2ccccc2C)S(=O)(=O)c2ccc(F)c(C)c2)cc1`, 80% (inactive). In the case of `CC(=O)N1CCCc2cc(S(=O)(=O)N3CCC(C(=O)Nc4cccc(Cl)c4C)CC3)ccc21`, the survival is 74% (inactive).

`COc1cccc(C(=O)NC(=O)Nc2ccc(-n3nc(C(F)(F)F)cc3C(F)(F)F)cc2)c1`: the survival is 81% (inactive).

Consider `O=C(NCc1ccc2c(c1)OCO2)c1ccc2c(c1)N(Cc1c(F)cccc1Cl)C(=O)c1ccccc1S2`, for which the survival is 86% (inactive). In the case of `Cc1ccc(Sc2c(C(=O)NCc3ccccc3C)[nH]c3ccccc23)cc1` it was 77% (inactive); in that of `Cc1ccc(Cn2c(C(=O)O)c(CNCc3cccs3)c3ccc(C)cc32)cc1`, 48% (active). The same measure for `COc1cc(/C=C/c2nc(C#N)c(N3CCCCCC3)o2)cc(OC)c1OC`: 85% (inactive); for `O=c1c(NCc2ccccc2Cl)nccn1-c1ccccc1`: 17% (active). In the case of `CCCCN(CC)C(=O)CSc1nc2n[nH]c(C)c2c(=N)n1-c1cccc(OC)c1` it was 109% (inactive); in that of `CCOc1cccc(C(=O)N(Cc2ccc(CC)cc2)C2CCS(=O)(=O)C2)c1` (stereo not drawn), 149% (inactive); in that of `COc1ccc(N=C2SCC(=O)N2C)cc1`, 76% (inactive).

With `COc1ccc(CNC(=O)CCc2c(C)c3cc4c(C)c(C)oc4cc3oc2=O)cc1OC`, the survival was 104% (inactive). As for `COc1ccc(-c2cc(C(=O)NCc3ccccc3)c3c(-c4ccccc4)[nH]nc3n2)cc1`, the survival is 93% (inactive). In the case of `CCc1ccc(CNC(=O)c2cc(-c3ccc(Br)s3)nc3ccccc23)cc1` it was 60% (active); in that of `c1ccc(Nc2c(-c3c[nH]c4ccccc34)nc3ccccn23)cc1`, 54% (active); in that of `Cc1ccc(NC(=O)C(Cc2ccccc2)n2cccc2)c(C)c1` (stereo not drawn), 67% (inactive).

For the compound `Cc1ccc2c(c1)-c1onc(C(=O)N3CCN(c4ccc(Cl)cc4)CC3)c1CO2`, the survival is 63% (inactive). Regarding `CC(CCc1ccccc1)NC(=O)Cn1ncc2c3ccccc3n(Cc3cccc(Cl)c3)c2c1=O` (stereo not drawn), the survival was 95% (inactive). Regarding `COc1cccc(CNS(=O)(=O)c2cc3[nH]c(=O)c(=O)[nH]c3cc2C)c1`, the survival was 67% (inactive).

For the compound `COc1ccc(OC)c(S(=O)(=O)NCCc2sc(-c3ccc(C)cc3)nc2C)c1`, the survival is 94% (inactive). In the case of `COc1ccc(OC)c(NS(=O)(=O)c2ccc(Br)s2)c1` it was 37% (active). In the case of `Cc1ccc(NC(=O)CSc2nc3n[nH]c(C)c3c(=N)n2-c2ccccc2C)cc1C` it was 77% (inactive); in that of `CCOC(=O)c1ccc(NC(=O)Cn2c(=O)cc(C(F)(F)F)c3c(C)nn(C)c32)cc1`, 95% (inactive); in that of `O=C(CSc1nc2ccccc2nc1Cc1ccc(F)cc1)Nc1ccc2c(c1)OCO2`, 52% (active). On to `Cc1cccc(OCCCCn2c(C3CC(=O)N(c4ccc(C)cc4C)C3)nc3ccccc32)c1` (stereo not drawn), for which the survival was 47% (inactive). For the compound `Cc1cc2c(cc1NC(=O)c1ccc(C(C)(C)C)cc1)n(C)c(=O)c(=O)n2C`, the survival is 84% (inactive). With `Cc1ccccc1Cn1c(=O)n(Cc2ccc3c(c2)OCO3)c(=O)c2oc3ccccc3c21`, the survival is 110% (inactive). In the case of `CCN1CCN(c2ncc3c(n2)CCN(Cc2ccc(Br)s2)C3)CC1` it was 76% (inactive); in that of `COc1ccc(C2c3c(oc4ccccc4c3=O)C(=O)N2Cc2ccc3c(c2)OCO3)cc1` (stereo not drawn), 71% (inactive); in that of `CCc1ccc(NC(=O)Cn2c(=O)c(-c3ccccc3NC(C)=O)nc3ccccc32)cc1`, 44% (active).

Turning to `Cc1ccccc1C(=O)N1CCCCC1CCN1CCCCC1` (stereo not drawn), the survival is 80% (inactive). The same measure for `COc1ccc(NC(=O)c2cc(C)nc3c2c(C)nn3-c2cccc(Cl)c2C)c(OC)c1`: 88% (inactive); for `N=c1n(CCO)c2ccccc2n1CCOc1ccc(F)cc1`: 40% (active); for `COc1ccc(C(=O)Oc2c(Sc3ccc(Cl)cc3)c(C)nn2C(C)(C)C)cc1OC`: 56% (inactive). Consider `COc1cc(NC(=O)Cn2cc(C(=O)c3ccc(F)cc3)c(=O)c3ccc(C)nc32)cc(OC)c1`, for which the survival is 74% (inactive).

Turning to `O=C(CSc1nc2ccccc2n1CC(=O)N1CCCC1)N1CCCCC1`, the survival is 85% (inactive).

`CCCSc1ncc(Cl)c(C(=O)Nc2c(C(=O)Nc3ccc(OC)cc3)oc3ccccc23)n1`: the survival is 68% (inactive). Consider `CN1CCN(C(CNC(=O)C(=O)Nc2ccccc2)c2ccc3c(c2)OCO3)CC1` (stereo not drawn), for which the survival is 67% (inactive). Regarding `CCCN1C(=O)c2[nH]nc(-c3ccccc3O)c2C1c1ccc(OCc2ccccc2)c(OC)c1` (stereo not drawn), the survival is 44% (active).

As to `CC1CN(C(=O)NCc2ccccc2)c2cc(Cl)ccc2O1` (stereo not drawn), the survival is 49% (inactive). Turning to `Cc1ccc(Oc2coc3cc(OCC(=O)NC4CCCCC4)ccc3c2=O)cc1`, the survival is 55% (inactive). The same measure for `CCOc1ccc(N2CC(c3nc4ccccc4n3CCOc3ccccc3OC)CC2=O)cc1` (stereo not drawn): 46% (inactive); for `COc1ccc(CC(=O)NCc2ccc3c(c2)CCN3C(=O)c2ccccc2)cc1OC`: 82% (inactive). The same measure for `COc1cccc(NS(=O)(=O)c2ccc3[nH]cc(C(=O)N(C)C4CCCCC4)c(=O)c3c2)c1`: 98% (inactive); for `Cc1ccc(Nc2nc(N)nc(CSc3nc4ccccc4s3)n2)cc1`: 25% (active); for `Cn1c(=O)n(C)c2cc(N3CCCCC3)c(NC(=O)Nc3ccc(Br)cc3)cc21`: 88% (inactive). In the case of `Cc1ccc2c(c1)c(=O)c1ccccc1n2CCCC(=O)Nc1ccc(Cl)cc1C` it was 45% (active); in that of `N#CC1=C(N)Oc2c(c(=O)oc3ccccc23)C1`, 31% (active). For `O=C1C=C(N2CCCCC2)C2(CCCCC2)O1`, the survival was 106% (inactive). As for `COc1cc(CNCCCSc2nnnn2C)cc(Br)c1OC`, the survival was 81% (inactive).

Consider `COc1ccccc1NC(=O)c1cc(C2CC2)nc2c1c(C)nn2-c1ccc(C)cc1`, for which the survival is 98% (inactive). For `Cc1ccc2c(=O)cc(C(=O)Nc3c(C)cccc3C)oc2c1`, the survival is 44% (active). Consider `Cc1cc(C)cc(NC(=O)C2CCC(CNS(=O)(=O)c3ccc4c(c3)C(C)(C)C(=O)N4C)CC2)c1` (stereo not drawn), for which the survival was 102% (inactive). The same measure for `O=C(O)C1CCN(C(=O)c2cccs2)CC1`: 88% (inactive); for `Cc1cc(NS(=O)(=O)c2ccc(NC(=O)COc3ccc(Cl)cc3)cc2)nc(C)n1`: 54% (inactive). Consider `O=C(Nc1ccc(F)c(Cl)c1)C1CCCN(S(=O)(=O)c2cccc3nsnc23)C1` (stereo not drawn), for which the survival is 67% (inactive). Regarding `Cc1ccc(NC(=O)Nc2csc3c2CCCC3)c(C)c1`, the survival is 63% (inactive). As for `Cc1ccc(CN(Cc2ccco2)C(=O)c2ccccc2Cl)o1`, the survival is 74% (inactive).

Consider `CCOC(=O)c1c(-c2ccccc2)oc2cc(Br)c(OCC(N)=O)cc12`, for which the survival is 79% (inactive).

For the origin of these results see PubChem BioAssay AID463173 (ICCB-Longwood Screening Facility, Harvard Medical School, 2010).
